Bioassay records: PubChem, National Center for Advancing Translational Sciences (NCATS)
IL1B secr inh – inhibitors of inflammasome signaling (IL-1 beta secretion); THP-1 LPS/ATP IL-1B secretion, AlphaLISA, 16 h; active compounds read low; activity change, % at 57.5 µM; hit rate 4.7% among 360,000; in the data active means activity change below about -50%; inconclusive means mostly about -30% to -49%; further: on the % scale 0 is the no-effect control and ±100 the full control effect
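THP-1 cells pretreated 1 hr with compounds (up to 57.5 uM final), then stimulated with LPS (250 ng/mL final) plus ATP (1.25 mM final); secreted IL-1B measured by AlphaLISA after 16 hr, decreased signal indicating inhibition.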
HepG2 tox – kills HepG2 cells in TGF-b inhibitor counter-screen | HepG2 CAGA-GFP viability, ATP luminescence, 18 h | Potency, µM (highest dose often 46.1 µM), for inactives: at the top dose activity change, negative = cytotoxicity, usual class: cytotoxic | hit rate 0.76% among 410,000; further: potency means the concentration at half of the fitted maximal effect
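CellTiter-Glo luminescence gave cytotoxicity after 18 hours at 37 degrees C. The cells were HepG2 CAGA-GFP in 1% FBS DMEM, stimulated with 500 pg/mL TGF-beta after compound addition. %Activity was normalised to no-cell wells (complete cell-killing) and DMSO (no toxicity), and curves were fitted and classified.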
TGFb inhibitor – inhibitors of TGF-b signaling | HepG2 CAGA-GFP TGF-b/SMAD3 reporter, GFP fluorescence, 18 h; TGF-beta stimulated, 500 pg/mL final | Potency, µM (highest dose often 46.1 µM), for the others: at the top dose activity, negative = inhibition, usual class: inhibitors | hit rate 1.2% among 410,000; further: potency means the concentration at half of the fitted maximal effect; on the % scale 0 is the no-effect control and ±100 the full control effect; nearly all actives have a fitted effect of over 65% in size
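Smad-responsive CAGA-GFP expression was quantified in HEPG2 cells exposed to compounds and 500 pg/mL final TGF-beta for 18 h at 37 degrees C; unstimulated wells defined full inhibition.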
DT40 TDP1 no CPT – qHTS for Inhibitors of human tyrosyl-DNA phosphodiesterase 1 (TDP1): qHTS in cells in absence of CPT; DT40 Tdp1-/- hTDP1 cells, no CPT, ATP luminescence, 48 h; Potency, µM (titrated, usually from 46.2 µM), for inactives: at the top dose activity change, negative = growth inhibition, hits mostly inhibitors; hit rate 15% among 420,000; AID 686978, 2013; further: potency means the concentration at half of the fitted maximal effect; on the % scale 0 is the no-effect control and ±100 the full control effect; nearly all actives have a fitted effect of over 55% in size
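Growth kinetics read by CellTiter-Glo luminescence after ≥48 hr at 37 °C. Cells: DT40 Tdp1-/- stably carrying human TDP1, 400 per well, compound exposure in the absence of CPT (DMSO vehicle).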
TDP1 inh – TDP1 (human) enzyme inhibition; Q9NUW8; recombinant TDP1, AlphaScreen DNA substrate cleavage; Potency, µM (highest dose often 130 µM), for the others: at the top dose activity change, negative = inhibition, actives largely listed as inhibitors; hit rate 0.28% among 350,000; AID 485290; further: potency means the concentration at half of the fitted maximal effect; on the % scale 0 is the no-effect control and ±100 the full control effect; nearly all actives have a fitted effect of over 40% in size
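Signal: AlphaScreen proximity between streptavidin donor and anti-FITC acceptor beads on intact substrate. Reaction: Tdp1 1 nM, substrate 15 nM final, 5 min RT after 15 min compound preincubation.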
TDP1 cell CPT – DT40-hTDP1 cell growth loss with CPT | chicken DT40 Tdp1-/-;hTDP1 cells + 20 nM CPT, ATP luminescence, 48 h | Potency, µM (titrated, usually from 46.2 µM), for inactives: at the top dose activity change, negative = growth inhibition, most hits filed as inhibitors | hit rate 12% among 420,000 | AID 686979; further: potency means the concentration at half of the fitted maximal effect; on the % scale 0 is the no-effect control and ±100 the full control effect; nearly all actives have a fitted effect of over 55% in size
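Cell growth measured by CellTiter-Glo luminescence after a minimum 48 h, 37 C compound exposure with 20 nM CPT in Tdp1-knockout DT40 cells stably expressing hTDP1, seeded 400/well; qHTS titration format.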
* hit, by the source's call; ? = inconclusive; · = not tested or not shown; [ ] = another dose, or the depositor's remark. A selection: hits, their analogues and other compounds. The true share with any hit is near 19%. Unless noted, the call rests on the fitted dose curve; in most records, active means well fitted curve in the direction sought with a large enough effect; inconclusive means small, poorly fitted or top-dose-only effect, or another doubt; inactive means no such curve, though single readings can be large; an effect the other way counts as inactive or inconclusive.

SMILES	IL1B secr inh	HepG2 tox	TGFb inhibitor	DT40 TDP1 no CPT	TDP1 inh	TDP1 cell CPT
CCOc1ccc(CNC(=O)CCC(=O)n2nc(C)c3ccccc32)cc1	5	13%	4%	-10%	0%	-6%
O=C(N/N=C/c1ccc([N+](=O)[O-])cc1)c1cc(-c2ccc3c(c2)OCO3)n[nH]1	6	6%	5%	2%	·	5%
CCCOc1ccccc1N/C(=N\S(=O)(=O)c1ccc(C)cc1)Nc1nc(C)cc(C)n1	13	-12%	-22%	15µM*	·	?
COc1ccc(C2=C(C)C(=O)N(Cc3ccc(C(=O)Nc4cc(C)ccc4C)cc3)S2(=O)=O)cc1	·	-34%	1%	10µM*	5%	18µM*
Fc1ccccc1CNc1cc(Cl)cc(Cl)c1	5	-33%	?	-11%	-3%	?
CN1CCN(S(=O)(=O)c2ccc3ccccc3c2)CC1	-3	-1%	-10%	1%	3%	1%
CCOC(=O)c1cccc(NC(=O)CCc2c(C)nc3c4cccnc4nn3c2C)c1	·	4%	-1%	-27%	9%	?
O=C(O)C1CCCCC1C(=O)Nc1ccccc1Nc1ccccc1 (centres undefined)	-16	3%	0%	?	6%	?
N#Cc1ccccc1NC(=O)C(=O)NCC(c1cccnc1)N1CCN(c2ccccc2)CC1 (centres undefined)	·	119%	163%	-18%	5%	?
O=C(NCC1CCCO1)c1ccc(NC(=O)c2ccc(Br)cc2)cc1 (centres undefined)	·	-32%	0%	?	·	-10%
O=C(C[n+]1cc(-c2ccccc2)n2c1CCC2)Nc1nc(-c2ccccc2)cs1	0	-29%	9%	23µM*	-1%	?
CC(C)C[C@H](NC(=O)N1CCCCCC1)C(=O)O	0	-21%	-1%	2%	3%	5%
O=C(CCS(=O)(=O)c1ccccc1)N(CCCN1CCOCC1)c1nc2c(F)cccc2s1	-107*	-73%	?	2.9µM*	0%	2.3µM*
Cc1cc(Cl)c(OCCOCCN2CCNCC2)c(Cl)c1	-23	-22%	-19%	12µM*	·	?
CC(C)[C@H](NS(=O)(=O)c1ccc2c(c1)OCCO2)C(=O)OCC(=O)Nc1cc(Cl)ccc1Cl	30	-30%	-10%	29µM*	3%	?
CN(CCOc1ccc(Cl)cc1)C(=O)c1cc(S(=O)(=O)N2CCOCC2)ccc1N1CCCC1	-22	-18%	?	21µM*	3%	16µM*
CCCOc1ccc(C(=O)Nc2c(C(=O)c3ccc(C)cc3)oc3ccccc23)cc1	·	1%	1%	·	-2%	·
CCOc1ccc(S(=O)(=O)Nc2ccc(C(=O)NCC3(N4CCCCC4)CCCCC3)cc2)cc1	-10	-16%	?	21µM*	·	?
Cc1ccccc1SCC(=O)N/N=C/c1ccc(F)cc1	-4	-2%	0%	4%	·	?
O=C(NCC(c1ccco1)N1CCN(c2ccccc2)CC1)C(=O)NC1CC1 (centres undefined)	-7	3%	-6%	2%	0%	0%
Cc1ccc(N(CC(O)CN2C(=O)NC(C)(C)C2=O)S(=O)(=O)c2ccc([N+](=O)[O-])cc2)cc1 (centres undefined)	-4	-8%	0%	-10%	7%	2%
Cc1cccc(NC(=O)C2CCCN2S(=O)(=O)c2ccc3nc(-c4ccccc4)[nH]c3c2)c1 (centres undefined)	·	-25%	?	18µM*	3%	?
C=C1C(=O)O[C@H]2C1CC[C@@](C)(O)C13C=CC(C)(C21)C1(C3)C(=O)O[C@@H]2C3C(C)=CCC3[C@](C)(O)C[C@H](OC(C)=O)C21 (some centres undefined)	-94*	-13%	?	16µM*	8%	?
CCCN(CC(=O)Nc1ccccc1C)C(=O)CCCOc1ccc(Br)cc1	4	-28%	-23%	18µM*	-3%	?
